Experimental data as given in the supplement of paper PMC10849652.
About 7,900 targets were measured; listed, in parts, are those with a hit and a random draw of the rest. About 0.6% of all pairs of compound and target were hits. Values without a mark were called inactive.

Legend:
Test in all cases: log2 fold change, soluble protein after heating vs DMSO (PISA); higher = thermal stabilisation; K562 cells, 10 uM, 30 min; active = over 0.2 and 3.5 SD of the protein, either way, in both replicates (recomputed)
[1] = compound: Cc1ccc(NC(=O)c2ccc(CN3CC[C@H](N(C)C)C3)c(C(F)(F)F)c2)cc1Nc1nccc(-c2cncnc2)n1 [bafetinib]
Outline: (§1)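 K562 cells at 2×10^6 cells/mL were treated for 30 min with 10 μM compound, and aliquots were heated for 3 min over 48°C-58°C before pooling. Extraction used PBS with 0.5% NP-40 at 4°C, and soluble protein was the supernatant after 21,000xg for 90 min, measured by TMTpro 16plex LC-MS/MS with channel sums equalised. Thermal stability values, relative to control samples and from duplicates, are log2 fold changes.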

[2] = compound: Cc1cccc(CC(=O)N2CCc3c2ccc(-c2cn(C)c4ncnc(N)c24)c3F)n1
Outline: as §1

[3] = compound: Cc1cn(-c2cc(NC(=O)c3ccc(C)c(Nc4nccc(-c5cccnc5)n4)c3)cc(C(F)(F)F)c2)cn1 [nilotinib]
Outline: as §1

[4] = compound: Cc1nc(Nc2n[nH]c3c2CN(C(=O)N[C@H](CN(C)C)c2ccccc2)C3(C)C)c2sccc2n1
Outline: as §1

[5] = compound: Cc1nc(Nc2ncc(C(=O)Nc3c(C)cccc3Cl)s2)cc(N2CCN(CCO)CC2)n1 [dasatinib]
Outline: as §1

[6] = compound: Cc1ncc(-c2ccnc(Nc3ccc(S(C)(=O)=O)cc3)n2)n1C(C)C
Outline: as §1

[7] = compound: Cn1cc(-c2ccc3c(c2)CCN3C(=O)Cc2cccc(C(F)(F)F)c2)c2c(N)ncnc21
Outline: as §1

[8] = compound: Cn1cc(-c2ccc3nnc(C(F)(F)c4ccc5ncccc5c4)n3n2)cn1
Outline: as §1

[9] = compound: Cn1cncc1[C@@](N)(c1ccc(Cl)cc1)c1ccc2c(c1)c(-c1cccc(Cl)c1)cc(=O)n2C [tipifarnib]
Outline: as §1

[10] = compound: FC(F)(F)c1ccc(/C=C/c2nc(COc3ccc(CCCCn4ccnn4)cc3)co2)cc1 [mubritinib]
Outline: as §1

[11] = compound: NC(=O)Nc1cc(-c2cccc(F)c2)sc1C(=O)N[C@H]1CCCNC1
Outline: as §1

[12] = compound: NC(=O)c1cnc(N[C@@H]2CCCC[C@@H]2N)nc1Nc1cccc(-n2nccn2)c1
Outline: as §1

[13] = compound: NC1(c2ccc(-c3nc4ccn5c(=O)[nH]nc5c4cc3-c3ccccc3)cc2)CCC1
Outline: as §1

[14] = compound: NCC(=O)Nc1ccc(-n2nc(C(F)(F)F)cc2-c2ccc3c(ccc4ccccc43)c2)cc1
Outline: as §1

[15] = compound: Nc1ccccc1NC(=O)c1ccc(CNC(=O)OCc2cccnc2)cc1 [entinostat]
Outline: as §1

[16] = compound: O=C(CCCCCCC(=O)Nc1ccccc1)NO [vorinostat]
Outline: as §1

[17] = compound: O=C(CCCCCCNC(=O)c1cnc(N(c2ccccc2)c2ccccc2Cl)nc1)NO [citarinostat]
Outline: as §1

[18] = compound: O=C(O)c1ccc2c(c1)nc(Nc1cccc(Cl)c1)c1ccncc12 [silmitasertib]
Outline: as §1

[19] = compound: O=C1NC(=O)C(c2cnc3ccccn23)=C1c1cn2c3c(cc(F)cc13)CN(C(=O)N1CCCCC1)CC2
Outline: as §1

[20] = compound: c1cc(OCCN2CCCCC2)cc(-c2n[nH]c3ccc(-c4nnc[nH]4)cc23)c1
Outline: as §1

Sequence of UniProt Q14671 (Q14671 whole entry, looked up): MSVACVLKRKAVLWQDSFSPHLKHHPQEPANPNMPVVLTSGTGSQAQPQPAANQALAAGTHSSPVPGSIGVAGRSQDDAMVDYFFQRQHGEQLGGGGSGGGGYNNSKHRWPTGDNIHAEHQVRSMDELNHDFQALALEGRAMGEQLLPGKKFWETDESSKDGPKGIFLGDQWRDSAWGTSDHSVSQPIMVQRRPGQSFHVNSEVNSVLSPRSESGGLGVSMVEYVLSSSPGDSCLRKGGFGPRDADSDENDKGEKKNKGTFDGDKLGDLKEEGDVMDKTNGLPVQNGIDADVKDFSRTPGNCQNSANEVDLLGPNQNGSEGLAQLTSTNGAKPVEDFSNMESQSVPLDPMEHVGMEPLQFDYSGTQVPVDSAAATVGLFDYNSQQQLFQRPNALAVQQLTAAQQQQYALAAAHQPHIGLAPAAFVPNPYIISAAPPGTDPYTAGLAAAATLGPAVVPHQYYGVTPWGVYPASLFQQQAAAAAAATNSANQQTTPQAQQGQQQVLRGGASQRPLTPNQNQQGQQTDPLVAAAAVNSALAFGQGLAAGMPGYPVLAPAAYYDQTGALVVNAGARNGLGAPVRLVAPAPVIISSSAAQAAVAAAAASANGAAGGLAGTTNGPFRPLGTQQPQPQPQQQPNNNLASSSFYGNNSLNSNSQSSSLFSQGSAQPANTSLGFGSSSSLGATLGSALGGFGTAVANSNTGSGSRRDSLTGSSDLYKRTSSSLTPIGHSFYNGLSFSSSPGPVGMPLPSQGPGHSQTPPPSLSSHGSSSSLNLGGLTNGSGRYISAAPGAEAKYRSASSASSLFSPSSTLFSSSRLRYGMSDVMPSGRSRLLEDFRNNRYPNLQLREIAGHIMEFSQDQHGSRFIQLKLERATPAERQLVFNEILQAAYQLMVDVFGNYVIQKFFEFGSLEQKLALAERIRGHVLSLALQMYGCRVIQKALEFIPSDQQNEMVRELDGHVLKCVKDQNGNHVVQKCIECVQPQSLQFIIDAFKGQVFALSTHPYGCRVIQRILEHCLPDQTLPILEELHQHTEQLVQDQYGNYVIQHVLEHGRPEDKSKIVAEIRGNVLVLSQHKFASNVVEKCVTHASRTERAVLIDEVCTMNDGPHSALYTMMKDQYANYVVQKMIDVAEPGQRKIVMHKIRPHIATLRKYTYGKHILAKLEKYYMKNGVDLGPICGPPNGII
Sequence of UniProt Q8IZL8 (Q8IZL8 whole entry, looked up): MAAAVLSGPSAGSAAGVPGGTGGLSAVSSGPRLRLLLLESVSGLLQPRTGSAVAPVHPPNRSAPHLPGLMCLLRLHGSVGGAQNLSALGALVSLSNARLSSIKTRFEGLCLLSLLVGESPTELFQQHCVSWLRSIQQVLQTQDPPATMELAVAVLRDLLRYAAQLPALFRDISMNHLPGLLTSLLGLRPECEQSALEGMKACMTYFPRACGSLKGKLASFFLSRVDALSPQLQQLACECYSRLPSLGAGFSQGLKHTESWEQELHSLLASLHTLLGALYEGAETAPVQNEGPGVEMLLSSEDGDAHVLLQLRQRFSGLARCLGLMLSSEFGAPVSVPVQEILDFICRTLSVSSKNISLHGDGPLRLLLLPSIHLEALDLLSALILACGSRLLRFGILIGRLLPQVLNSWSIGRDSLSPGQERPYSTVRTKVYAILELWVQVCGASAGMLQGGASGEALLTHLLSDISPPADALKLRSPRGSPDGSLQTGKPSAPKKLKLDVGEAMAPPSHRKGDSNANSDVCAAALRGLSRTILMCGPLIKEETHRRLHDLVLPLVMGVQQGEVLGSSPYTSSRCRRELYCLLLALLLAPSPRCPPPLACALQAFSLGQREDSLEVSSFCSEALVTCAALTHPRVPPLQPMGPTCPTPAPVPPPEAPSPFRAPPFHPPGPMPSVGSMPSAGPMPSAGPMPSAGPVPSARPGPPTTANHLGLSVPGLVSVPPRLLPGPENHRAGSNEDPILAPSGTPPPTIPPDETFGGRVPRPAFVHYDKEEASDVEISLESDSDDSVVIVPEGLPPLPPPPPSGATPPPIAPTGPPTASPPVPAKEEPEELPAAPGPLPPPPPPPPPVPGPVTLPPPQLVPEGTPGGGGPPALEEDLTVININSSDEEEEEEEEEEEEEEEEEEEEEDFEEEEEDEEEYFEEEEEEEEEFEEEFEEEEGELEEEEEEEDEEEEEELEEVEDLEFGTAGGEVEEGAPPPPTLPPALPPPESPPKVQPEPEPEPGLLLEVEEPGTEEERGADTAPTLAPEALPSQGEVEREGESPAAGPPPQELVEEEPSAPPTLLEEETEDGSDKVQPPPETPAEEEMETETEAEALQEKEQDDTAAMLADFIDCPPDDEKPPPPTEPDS
Sequence of UniProt Q8NHP8 (Q8NHP8 whole entry, looked up): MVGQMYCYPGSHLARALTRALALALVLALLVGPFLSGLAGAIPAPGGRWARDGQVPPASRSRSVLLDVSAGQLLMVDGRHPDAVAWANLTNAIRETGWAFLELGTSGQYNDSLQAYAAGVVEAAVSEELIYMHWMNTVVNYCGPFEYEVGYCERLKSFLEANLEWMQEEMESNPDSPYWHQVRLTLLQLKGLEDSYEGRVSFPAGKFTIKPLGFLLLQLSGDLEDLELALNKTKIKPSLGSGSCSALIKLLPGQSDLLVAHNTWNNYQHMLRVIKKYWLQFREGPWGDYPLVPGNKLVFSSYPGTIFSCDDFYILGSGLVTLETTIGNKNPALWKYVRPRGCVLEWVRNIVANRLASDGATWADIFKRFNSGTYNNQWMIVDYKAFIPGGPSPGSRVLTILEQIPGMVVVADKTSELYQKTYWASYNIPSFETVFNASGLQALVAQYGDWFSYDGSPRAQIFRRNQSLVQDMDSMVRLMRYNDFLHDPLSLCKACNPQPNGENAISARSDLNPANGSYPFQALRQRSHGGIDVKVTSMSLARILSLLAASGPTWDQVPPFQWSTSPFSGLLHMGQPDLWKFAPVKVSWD
Sequence of UniProt Q5H8A4 (Q5H8A4 whole entry, looked up): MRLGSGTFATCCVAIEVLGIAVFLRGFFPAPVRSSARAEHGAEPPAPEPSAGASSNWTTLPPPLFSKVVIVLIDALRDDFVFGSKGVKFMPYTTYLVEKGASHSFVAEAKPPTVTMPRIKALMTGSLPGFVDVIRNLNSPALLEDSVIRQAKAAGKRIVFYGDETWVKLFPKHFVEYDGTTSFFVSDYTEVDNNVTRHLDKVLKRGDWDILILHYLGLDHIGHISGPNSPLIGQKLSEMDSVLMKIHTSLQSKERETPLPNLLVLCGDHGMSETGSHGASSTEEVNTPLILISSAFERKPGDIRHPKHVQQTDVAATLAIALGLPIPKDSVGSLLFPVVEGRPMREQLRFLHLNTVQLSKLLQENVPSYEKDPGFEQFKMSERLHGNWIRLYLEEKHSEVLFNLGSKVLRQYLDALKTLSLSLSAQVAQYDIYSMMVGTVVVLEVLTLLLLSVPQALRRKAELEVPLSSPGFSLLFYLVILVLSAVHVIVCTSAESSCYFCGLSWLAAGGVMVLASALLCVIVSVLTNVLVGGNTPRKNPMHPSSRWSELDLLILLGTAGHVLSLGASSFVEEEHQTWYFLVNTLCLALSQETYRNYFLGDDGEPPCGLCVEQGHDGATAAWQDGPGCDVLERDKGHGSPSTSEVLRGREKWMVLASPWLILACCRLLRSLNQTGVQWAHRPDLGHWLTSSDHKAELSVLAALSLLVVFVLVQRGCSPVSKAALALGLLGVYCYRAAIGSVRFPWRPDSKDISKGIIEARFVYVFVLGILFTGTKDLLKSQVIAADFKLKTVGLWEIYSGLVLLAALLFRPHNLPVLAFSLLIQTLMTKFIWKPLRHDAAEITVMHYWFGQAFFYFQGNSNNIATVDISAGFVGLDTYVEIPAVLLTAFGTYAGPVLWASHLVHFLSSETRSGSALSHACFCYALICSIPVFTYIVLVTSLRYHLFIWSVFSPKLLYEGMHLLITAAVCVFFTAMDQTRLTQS
Sequence of UniProt Q8N8N7 (Q8N8N7 whole entry, looked up): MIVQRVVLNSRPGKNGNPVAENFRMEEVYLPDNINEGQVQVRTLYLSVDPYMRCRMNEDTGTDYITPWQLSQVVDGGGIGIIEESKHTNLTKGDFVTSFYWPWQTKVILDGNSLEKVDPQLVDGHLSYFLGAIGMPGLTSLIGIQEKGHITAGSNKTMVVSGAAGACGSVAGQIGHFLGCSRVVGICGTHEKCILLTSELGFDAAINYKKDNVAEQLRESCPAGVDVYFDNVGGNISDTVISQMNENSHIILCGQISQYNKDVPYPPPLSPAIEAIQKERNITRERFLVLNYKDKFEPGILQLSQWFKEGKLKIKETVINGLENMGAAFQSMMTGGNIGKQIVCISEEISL
Sequence of UniProt Q15257 (Q15257 whole entry, looked up): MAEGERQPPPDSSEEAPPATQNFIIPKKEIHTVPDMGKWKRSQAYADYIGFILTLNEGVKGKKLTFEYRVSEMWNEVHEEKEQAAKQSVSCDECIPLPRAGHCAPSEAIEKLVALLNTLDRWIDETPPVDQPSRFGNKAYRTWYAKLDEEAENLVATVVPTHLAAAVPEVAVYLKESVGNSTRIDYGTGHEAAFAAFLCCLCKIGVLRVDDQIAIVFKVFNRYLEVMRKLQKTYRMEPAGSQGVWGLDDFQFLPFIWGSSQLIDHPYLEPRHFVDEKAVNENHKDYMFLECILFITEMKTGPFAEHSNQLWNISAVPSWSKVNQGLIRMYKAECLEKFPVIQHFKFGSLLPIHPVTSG

Target | log2 fold change [1] | log2 fold change [2] | log2 fold change [3] | log2 fold change [4] | log2 fold change [5] | log2 fold change [6] | log2 fold change [7] | log2 fold change [8] | log2 fold change [9] | log2 fold change [10] | log2 fold change [11] | log2 fold change [12] | log2 fold change [13] | log2 fold change [14] | log2 fold change [15] | log2 fold change [16] | log2 fold change [17] | log2 fold change [18] | log2 fold change [19] | log2 fold change [20]
PUM1 isoform 3 (UniProt Q14671) | -0.062 | 0.006 | -0.047 | -0.066 | -0.044 | -0.014 | 0.01 | 0 | -0.015 | 0.007 | 0 | -0.032 | -0.082 | -0.015 | 0.034 | 0.108 | -0.008 | 0.01 | -0.028 | -0.007
PTPA (UniProt Q15257) | -0.038 | 0.011 | -0.014 | 0.012 | -0.014 | -0.002 | 0.034 | 0.03 | 0.013 | 0.028 | -0.022 | 0.001 | -0.021 | 0.028 | 0 | 0.004 | 0.028 | -0.027 | -0.021 | -0.015
PSMD2 (UniProt Q13200) | 0.079 | 0 | -0.031 | 0.061 | 0.031 | -0.005 | -0.12 | -0.006 | 0.07 | -0.038 | -0.018 | 0.012 | 0.005 | 0.038 | -0.024 | 0.01 | -0.006 | -0.018 | 0.03 | -0.082
PELP1 (UniProt Q8IZL8) | 0.005 | -0.115 | -0.007 | 0.007 | 0.004 | -0.047 | 0.064 | -0.034 | 0.063 | -0.009 | 0.071 | -0.068 | -0.046 | 0.071 | -0.022 | -0.003 | 0.038 | 0.078 | -0.084 | -0.027
PLBD2 (UniProt Q8NHP8) | -0.173 | -0.056 | -0.011 | 0.024 | -0.013 | -0.052 | 0.017 | 0.044 | 0.093 | 0.056 | -0.002 | 0.049 | -0.091 | -0.004 | -0.008 | -0.073 | 0.003 | 0.017 | 0.001 | -0.006
PIGG (UniProt Q5H8A4) | -0.034 | 0.047 | 0.083 | 0.007 | -0.013 | -0.022 | 0.004 | -0.044 | 0.012 | 0.038 | -0.046 | -0.032 | -0.06 | 0.052 | 0.039 | -0.104 | 0.052 | 0.025 | -0.019 | 0.029
PPP2R5C isoform 5 (UniProt Q13362) | -0.024 | 0.005 | -0.168 | -0.026 | -0.227 | 0.026 | 0.031 | -0.06 | -0.099 | 0.042 | 0.003 | 0.011 | -0.134 | -0.027 | 0.018 | -0.044 | 0.169 | -0.005 | -0.053 | -0.01
PTGR2 (UniProt Q8N8N7) | 0.084 | -0.151 | 0.003 | -0.215 | -0.025 | 0.07 | 0.112 | 0.485 (active) | 0.184 | -0.066 | -0.039 | -0.077 | 0.123 | -0.164 | -0.05 | -0.149 | 0.009 | -0.011 | 0.611 (active) | 0.231
